Screens as filed in PubChem.
Hits are enriched below; roughly 3.4% of the tested compounds scored in any of these assays.
ADAM10 inh: ADAM10 inhibition, QFRET primary screen; recombinant ADAM10, EDANS/DABCYL FRET peptide cleavage, 3 h; inhibition, % at 7 µM; O14672; hit rate 0.62% among 370,000;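 active = inhibition above a per-campaign cutoff equal to the mean of compounds falling between control-based bounds plus 3 SD, cut at about 20% in these data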
sPLA2-III inh: Blocks human group III sPLA2 activity. Q9NZ20. QFRET BODIPY PC-A2 liposome hydrolysis, fluorescence. inhibition, % at 12.2 µM. hit rate 0.56% among 370,000;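 active = inhibition above mean plus 3 SD of compounds lying within the high and low control bounds, cut at about 19% in these data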
Target sequence (Q9NZ20 whole entry, looked up): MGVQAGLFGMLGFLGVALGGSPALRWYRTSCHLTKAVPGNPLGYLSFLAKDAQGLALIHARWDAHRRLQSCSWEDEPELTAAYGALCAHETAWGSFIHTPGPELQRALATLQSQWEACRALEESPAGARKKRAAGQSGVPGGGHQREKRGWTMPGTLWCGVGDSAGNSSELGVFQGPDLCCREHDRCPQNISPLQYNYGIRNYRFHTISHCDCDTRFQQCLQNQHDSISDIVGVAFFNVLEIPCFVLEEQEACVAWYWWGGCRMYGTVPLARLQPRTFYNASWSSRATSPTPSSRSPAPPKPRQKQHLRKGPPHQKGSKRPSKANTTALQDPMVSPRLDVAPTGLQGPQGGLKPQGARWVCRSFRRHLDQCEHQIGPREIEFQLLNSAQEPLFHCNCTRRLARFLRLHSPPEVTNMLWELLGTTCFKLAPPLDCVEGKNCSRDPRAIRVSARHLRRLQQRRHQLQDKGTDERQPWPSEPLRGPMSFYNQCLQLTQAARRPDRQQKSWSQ
PLCb3 inh: inhibitors of human phospholipase C beta3; Purified PLC-beta3, fluorogenic substrate, fluorescence; inhibition, % at 12.2 µM; hit rate 0.18% among 370,000; in the data active = inhibition above about 11%
proKLK7 act: activators of human kallikrein-7 zymogen. hit rate 0.9% among 370,000. AID 652039. activation, % at 7 µM. purified proKLK7, EDANS-DABCYL substrate fluorescence; 100% is mature enzyme control, 0% vehicle. P49862;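 active = activation above the mean of all tested compounds plus 3 SD, computed per campaign excluding outliers beyond control limits, cut at about 13% in these data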
PLC-gamma1 inh: inhibitors of human phospholipase C gamma1; P19174; purified PLC-gamma1, fluorogenic substrate, fluorescence; inhibition, % at 12.2 µM; hit rate 0.84% among 370,000
ADAM17 inh: inhibits human ADAM17; P78536; recombinant ADAM17, EDANS/DABCYL FRET peptide cleavage; inhibition, % at 6.95 µM; hit rate 0.83% among 370,000; AID 720648;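 active = inhibition above the mean of compounds lying between control limits plus 3 SD, set per campaign, cut at about 8.5% in these data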
PLCgamma1 ctr: inhibits human PLC-gamma1 in PLC-beta3 counter-screen; shares compounds with PLC-gamma1 inh; purified PLC-gamma1, fluorogenic substrate, fluorescence; inhibition, % at 12.3 µM; hit rate 3.1% among 3,300
PLCb3 confirm: confirmation of human PLC-beta3 inhibitors; AID 743261; hit rate 1% among 3,300; shares compounds with PLC-gamma1 inh; purified PLC-beta3, fluorogenic substrate fluorescence; inhibition, % at 12.3 µM; in the data active = inhibition above about 11%
Each line names hits and unclear results; the compound was inactive in the other large screens (follow-up assays come after a bar, where shown). Cut-off read from the data, not from the text of the source, unless noted: active = inhibition above about 9.5%; inactive = the rest.

NC1=C(Cl)C(=O)c2ccc(S(N)(=O)=O)cc2C1=O	PLC-gamma1 inh 16 | PLCgamma1 ctr 19 | PLCb3 confirm inactive
CC(/C=C/c1cccc([N+](=O)[O-])c1)=N\NC(=O)c1ccncc1	PLC-gamma1 inh 13 | PLCgamma1 ctr inactive | PLCb3 confirm inactive
O=C(Nc1nc(-c2ccc(F)c(F)c2)cs1)Nc1ccc(F)cc1F	PLC-gamma1 inh 10.0 | PLCgamma1 ctr inactive | PLCb3 confirm inactive
C=CCC[C@@H](Cc1ccc(F)cc1)C(=O)OC[C@@H](Cc1c[nH]c2ccccc12)NC(=O)[C@@H](CC=C)CC(=O)N[C@@H](CO)Cc1ccccc1	none
S=C(NCc1ccco1)Nc1ccc(Br)cn1	none
CCN(CC)CCCNC(=O)c1oc(=O)c2ccccc2c1-c1ccc(C)cc1	none
Clc1ccccc1OCCN1CCC(Cc2ccccc2)CC1	PLCb3 inh 18, PLC-gamma1 inh 20 | PLCgamma1 ctr inactive | PLCb3 confirm inactive
Cc1ccc(-n2ncc(C(=O)Nc3ccc(Cl)cc3)c2C2CCNCC2)cc1C	PLC-gamma1 inh 9.6 | PLCgamma1 ctr inactive | PLCb3 confirm inactive
CCOc1ccc(NC(=O)CSCc2cnn(-c3ccccc3)c2-n2cccc2)cc1	PLC-gamma1 inh 10 | PLCgamma1 ctr inactive | PLCb3 confirm inactive
COc1ccc2c(c1)NC(=O)[C@@]2(CCN1C(=O)c2ccccc2C1=O)c1[nH]c2ccccc2c1CCN1C(=O)c2ccccc2C1=O	none (no result: proKLK7 act)
CCCC12CN3CC(C)(CN(C1)C3c1ccc([N+](=O)[O-])o1)C2=O (configuration not stated)	none
O=C1c2ccccc2C(=O)c2c(NCc3cccnc3)cccc21	none
COc1ccc(-n2c(C)cc(/C=C3/SC(=S)N(C)C3=O)c2C)cc1	PLC-gamma1 inh 11 | PLCgamma1 ctr inactive | PLCb3 confirm inactive
O=[N+]([O-])c1ccc2nc(CNc3nc(N4CCOCC4)nc4c3ncn4-c3ccsc3)[nH]c2c1	none (no result: proKLK7 act)
CN(C(=O)c1cccnc1)c1nc(-c2ccccc2)cs1	PLC-gamma1 inh 9.7 | PLCgamma1 ctr inactive | PLCb3 confirm inactive
CCSc1nnc(NC(=O)c2cc(C)oc2C)s1	PLC-gamma1 inh 11 | PLCgamma1 ctr inactive | PLCb3 confirm inactive
COC(=O)C[C@H]1CC[C@@H]2[C@H](COc3ccc(NC(=O)c4cccc(Cl)c4)cc3C(=O)N2C)O1	none
Cn1c(SCC(=O)NNC(=S)Nc2ccccc2)nnc1-c1ccccc1	none
C=CCn1c(SCC(=O)c2[nH]c(C)c(C(=O)OCC)c2C)nc2scc(-c3ccc(OC)c(OC)c3)c2c1=O	PLCb3 inh 10.6 | PLCgamma1 ctr inactive | PLCb3 confirm inactive
COc1ccc(NC(=O)COC(=O)CCCOc2ccc(Cl)cc2Cl)cc1Cl	none
COC1CCCCC1Nc1cc(C)ccc1C (configuration not stated)	PLC-gamma1 inh 9.5 | PLCgamma1 ctr inactive | PLCb3 confirm inactive
CCN(CC)C(=O)CC[C@@H]1CC[C@]2(CCCN(C(=O)c3ccccc3)C2)O1	none
CC(C)N(CCO)C(=O)CCc1nnc(Cc2cccc(C(F)(F)F)c2)o1	PLC-gamma1 inh 9.7 | PLCgamma1 ctr inactive | PLCb3 confirm inactive
CCOc1ccccc1Nc1nc(N)nc(CN(C)C2CCCCC2)n1	PLCb3 inh 12 | PLCgamma1 ctr inactive | PLCb3 confirm inactive
CCC12CN3CC(CC)(CN(C1)C3c1ccc([N+](=O)[O-])o1)C2=O (configuration not stated)	PLC-gamma1 inh 11 | PLCgamma1 ctr inactive | PLCb3 confirm inactive
CCOc1ccc(-n2c(SC/C=C/c3ccccc3)nnc2-c2ccco2)cc1	none
CC(=O)c1cccc(NC(=O)C2C3C=CC(C3=C(c3ccccc3)c3ccccc3)C2C(=O)O)c1 (configuration not stated)	PLC-gamma1 inh 10 | PLCgamma1 ctr inactive | PLCb3 confirm inactive
C=C(C)[C@@H]1CC[C@]2(C(=O)O)CC[C@]3(C)C(CCC4[C@@]5(C)CC[C@H](O)C(C)(C)C5CC[C@]43C)C12 (some centres not stated)	PLC-gamma1 inh 9.5 | PLCgamma1 ctr inactive | PLCb3 confirm inactive
NS(=O)(=O)c1ccc(N/N=C/c2ccc(O)cc2O)c([N+](=O)[O-])c1	PLC-gamma1 inh 10 | PLCgamma1 ctr 12 | PLCb3 confirm 13
COc1cccc2c1C(=O)C=C(C)C2=O	none
NS(=O)(=O)c1ccc(N/N=C/c2ccc(O)c(O)c2O)c([N+](=O)[O-])c1	PLC-gamma1 inh 12 | PLCgamma1 ctr inactive | PLCb3 confirm inactive
Nc1cc(OC(=O)c2cccs2)nn1S(=O)(=O)c1ccc(F)cc1	none
NC1(CO)COC(c2ccccc2)OC1 (configuration not stated)	PLCb3 inh 12 | PLCgamma1 ctr inactive | PLCb3 confirm inactive
CCCC1CCC2(CCCN2CCOC(=S)Nc2cccc(Cl)c2)CC1 (configuration not stated)	none (no result: proKLK7 act)
O=C(Nc1ncc2c(n1)-c1ccccc1OC2)c1cccc([N+](=O)[O-])c1	none
O=C1C(=O)c2cccnc2-c2ncccc21	PLC-gamma1 inh 53 | PLCgamma1 ctr 51 | PLCb3 confirm inactive
COc1ccc(N2C(=O)c3[nH]nc(-c4ccccc4)c3C2c2ccc(Br)cc2)cc1 (configuration not stated)	none
CCCC(=O)N1CCC[C@]2(CC[C@@H](CCC(=O)OCC)O2)C1	none
CC(C)C[C@H](NC(=O)c1nc[nH]c1C(=O)N[C@@H](CCCCNC(=O)OC(C)(C)C)C(=O)OC(C)(C)C)C(=O)OC(C)(C)C	none
CC(C)c1ccccc1NC(=O)Nc1ccc2c(c1)OCO2	PLC-gamma1 inh 12 | PLCgamma1 ctr 9.7 | PLCb3 confirm inactive
Cc1cc(C(=O)NC(=S)Nc2cccc(C(=O)O)c2C)ccc1[N+](=O)[O-]	PLC-gamma1 inh 9.8 | PLCgamma1 ctr inactive | PLCb3 confirm inactive
COC(=O)c1cn(C)c2ccc(S(=O)(=O)N3CCCCC3)cc2c1=O	PLC-gamma1 inh 12 | PLCgamma1 ctr inactive | PLCb3 confirm inactive
O=c1oc2cc(O)ccc2c2ccccc12	none
Cc1cccc(C)c1Nc1n[nH]c(=S)s1	none
O=C(NCCCN1CCOCC1)c1ccc2c(c1)N(Cc1ccccc1)CCS2	none
COc1ccc(NC(=O)CSc2nnc(C)n2C2CC2)cc1S(=O)(=O)N1CCOCC1	PLC-gamma1 inh 9.8 | PLCgamma1 ctr inactive | PLCb3 confirm inactive
COC(=O)C1=C(C)N(C)C(=NCc2ccccc2)NC1c1cccc(Cl)c1 (configuration not stated)	none
O=C(c1ccc([N+](=O)[O-])o1)N1CCN(c2nc3c(F)cc(F)cc3s2)CC1	PLC-gamma1 inh 15 | PLCgamma1 ctr inactive | PLCb3 confirm inactive
CCCCCCOc1ccc(/C(N)=N/O)cc1	PLC-gamma1 inh 12 | PLCgamma1 ctr inactive | PLCb3 confirm inactive
COC(=O)c1cn(C)c2ccc(S(=O)(=O)N(C)C3CCCCC3)cc2c1=O	PLC-gamma1 inh 11 | PLCgamma1 ctr inactive | PLCb3 confirm inactive
